The results in this text go back to PubChem BioAssay (NCATS).

Where “and” joins values, the source holds several entries; their conditions need not be identical. Identical values can stand only once. A number with no mark means an inactive call. Records with an inconclusive call do not appear. Calls of active or inactive are those of the source. Unless noted, calls come from the whole dose curve; as a rule, active = well fitted curve in the direction sought with a large enough effect; inconclusive = small, poorly fitted or top-dose-only effect, or another doubt; inactive = no such curve, though single readings can be large; an effect the other way counts as inactive or inconclusive.

Test [1] in a line: qHTS Assay for Identification of Small Molecule Antagonists for NFkB Signaling Pathway (AID 895; active = well fitted inhibition curve with a large enough effect in the signal ratio, with a control signal flat, not every such curve was filed as active; the % refers to the signal ratio; note: % is set by controls: 0 for no effect and ±100 for the full control effect). In a few lines: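 ME-180 NFkB-bla cells (beta-lactamase under NFkB response element), plated overnight, treated with compound then 10 pM TNF alpha (about EC50) for 5 hrs at 37 C. LiveBLAzer FRET read at 460/530 nm emission, 405 nm excitation.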
A short description of test [2]: qHTS Assay for Identification of Small Molecule Agonists for Thrombopoietin (TPO) Signaling Pathway (AID 917). Note: % is set by controls: 0 for no effect and ±100 for the full control effect. In a few lines:
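Luminescence from a Glycoprotein IIb promoter–driven luciferase reporter served as read-out in murine Ba/F3 cells carrying the human TPO receptor. Cells, deprived of IL-3 overnight, received compounds with 26 pM TPO and were incubated 24 hrs at 37 C.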

In test [3] the target is Muscarinic acetylcholine receptor M1 (Rattus norvegicus) (UniProt P08482). The test is described as follows: qHTS Assay for Antagonists of Acetylcholine Muscarinic M1 Receptor: Kinetic Measurement of Intracellular Calcium Response (AID 943). Note: potency is the fitted concentration of half-maximal effect; nearly all actives have a fitted effect of over 75% in size. In a few lines: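 CHO cells stably expressing rat M1 were loaded with no-wash Fluo-4 dye for 1 h at 37C, pre-incubated 10 min with compound, then challenged with EC80 carbachol (100 nM final); kinetic calcium read 4 min, peak/basal ratio.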
Sequence of Muscarinic acetylcholine receptor M1 (Rattus norvegicus) (P08482 whole entry, looked up): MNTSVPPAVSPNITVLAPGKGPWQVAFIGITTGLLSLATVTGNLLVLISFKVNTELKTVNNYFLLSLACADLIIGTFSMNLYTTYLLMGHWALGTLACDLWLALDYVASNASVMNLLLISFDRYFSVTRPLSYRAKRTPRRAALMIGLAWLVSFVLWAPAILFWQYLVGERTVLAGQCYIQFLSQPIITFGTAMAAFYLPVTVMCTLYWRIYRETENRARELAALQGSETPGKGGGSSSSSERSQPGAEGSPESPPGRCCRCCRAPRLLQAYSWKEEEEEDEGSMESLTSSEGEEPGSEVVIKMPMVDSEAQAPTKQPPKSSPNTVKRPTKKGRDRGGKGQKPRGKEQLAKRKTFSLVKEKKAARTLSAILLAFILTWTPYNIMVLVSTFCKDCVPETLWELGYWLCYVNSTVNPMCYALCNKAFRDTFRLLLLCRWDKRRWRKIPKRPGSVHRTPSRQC

Test [4] can be described thus: Cell Viability - Jurkat (AID 426;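 active = dose-dependent loss of cell ATP signal giving a full or clear fitted curve, ranked by lower potency value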; note: potency is the fitted concentration of half-maximal effect). Conditions: qHTS. In a few lines: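 Jurkat (clone E6-1, human T-cell leukemia) cells, 5000/well in complete medium, were exposed to compound for 40 hr at 37 °C. Viability was read as intracellular ATP by CellTiter-Glo luminescence; AC50 came from Hill fits of concentration-response data.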
Test [5] is described as follows: Cell Viability - HepG2 (AID 433; calls by dose curve;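 note: potency is the fitted concentration of half-maximal effect; potency for ATP loss meaning cytotoxicity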). Conditions: qHTS. In a few lines:
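Read-out is luciferase-based quantitation of cellular ATP as a measure of viable HepG2 cells after 40 h treatment at 37 °C. Signal decrease is scaled between DMSO-only and 100 uM tamoxifen controls, with AC50 fitted by the Hill equation.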

Test [6] in a line: Cell Viability - HUV-EC-C (AID 542). Note: potency is the fitted concentration of half-maximal effect; nearly all actives have a fitted effect of over 35% in size. In a few lines:
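HUV-EC-C normal human vascular endothelial cells, 1000 cells/well, pre-incubated 5 hr at 37 °C, then exposed to compounds for 40 hr at 37 °C in complete medium. Viability measured as intracellular ATP by CellTiter-Glo luminescence; AC50 from Hill fits.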

Test [7] can be described thus: Cell Viability - LYMP2-004 (AID 966).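 Note: plate controls were DMSO only for no effect and tetraoctylammonium bromide control for full effect; nearly all actives have a fitted effect of over 65% in size.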 Summed up: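 Human lymphoblastoid cells (2500/well) in complete medium were treated with compounds for 24 hr at 37 C, then intracellular ATP was measured by CellTiter-Glo luminescence. AC50 values came from Hill-equation fits of concentration-response data.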
The nature of test [8]: Cell Viability - LYMP2-005 (AID 967).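 Note: plate controls were DMSO only for no effect and 92 µM tetraoctylammonium bromide control for full effect.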 In a few lines:
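Acute cytotoxicity is scored as a concentration-dependent drop in intracellular ATP in human lymphoblastoid LYMP2-005 cells after 24 h compound treatment. ATP is quantified by luciferase luminescence, and AC50 is derived by Hill-equation modelling.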

Test [9] in a line: Cell Viability - LYMP2-026 (AID 989). Note: nearly all actives have a fitted effect of over 50% in size. Note: potency is the fitted concentration of half-maximal effect. In a few lines: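 Human lymphoblastoid cells (2500/well) in complete medium were preincubated 5 hr at 37 C, then exposed to compounds for 24 hr at 37 C. Cellular ATP was read by CellTiter-Glo luminescence; AC50 from Hill-equation fits of concentration-response data.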
Test [10] in a line: Cell Viability - LYMP1-002 - Assay at 24 hr (AID 993). For activity change, negative = cytotoxicity: % is set by controls: 0 for no effect and ±100 for the full control effect. Note: potency is the fitted concentration of half-maximal effect. Summed up:
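Human lymphoblastoid LYMP1-002 cells, 2500/well in complete medium, were treated with compounds for 24 h at 37 C; intracellular ATP was read by CellTiter-Glo luminescence. AC50 values came from Hill-equation fits of qHTS concentration-response data.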

The nature of test [11]: Cell Viability - LYMP1-002 - Assay at 40 hr (AID 994). Note: nearly all actives have a fitted effect of over 60% in size. Note: potency is the fitted concentration of half-maximal effect. Summed up:
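Human lymphoblastoid cells, 2500/well in complete medium, were preincubated 5 hr at 37 C, then exposed to compounds for 40 hr at 37 C. Intracellular ATP was read by CellTiter-Glo luminescence after 30 min at room temperature; AC50 from Hill-equation fits.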

A short description of test [12]: qHTS assay for small molecule disruptors of the mitochondrial membrane potential - 1 hr assay (AID 651754; calls by dose curve; note: potency is the fitted concentration of half-maximal effect; nearly all actives have a fitted effect of over 35% in size). Summed up:
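HepG2 cells, attached overnight at 37C, were exposed to compound or DMSO vehicle for 1 hr at 37C, 5% CO2, then stained with Mito-MPS dye for 30 min. Red aggregate versus green monomer fluorescence reports membrane potential.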

The target in test [13] is Tumor necrosis factor (Homo sapiens) (UniProt P01375). Description: qHTS assay to identify small molecules that stimulate Tumor Necrosis Factor-alpha (TNF-alpha) secretion (AID 651757; active = well fitted curve in the direction sought with a large enough effect in the signal ratio; the % refers to the signal ratio; note: 0% is about no effect). Summed up:
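THP-1 cells were exposed to compounds for 17 hrs at 37 C, after which secreted TNF-alpha was measured by homogeneous HTRF (TR-FRET) using cryptate- and XL665-labeled anti-TNF-alpha antibodies, read after 3 hr at room temperature.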

Test [14] is described as follows: qHTS assay to identify small molecules that stimulate interleukin-8 (IL-8) secretion (AID 651758; active = well fitted activation curve with a large enough effect in the signal ratio; the % refers to the signal ratio; note: 0% is about no effect). In a few lines: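 THP-1 cells (2000/well) exposed to compound 16 h at 37 C; secreted IL-8 then detected by HTRF with cryptate- and XL665-labelled anti-IL-8 antibody pair after 1-3 h at room temperature.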
The nature of test [15]: Cell Viability - BJ (AID 421; calls by dose curve;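 note: potency is the fitted concentration of half-maximal effect; cells exposed to compound for 40 hours at 37 °C before readout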). The following applies: BJ fibroblast viability, qHTS. In a few lines: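 Normal human BJ foreskin fibroblasts, 1500/well in complete medium, treated 40 hr at 37 °C. Cellular ATP by CellTiter-Glo luminescence; normalized to DMSO and 100 uM tamoxifen, AC50 from Hill fit.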
Test [16] is described as follows: Cell Viability - N2a (AID 540).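 Note: plate controls were DMSO alone for no effect and tamoxifen control for full effect; nearly all actives have a fitted effect of over 45% in size.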 Conditions: N2a mouse neuroblastoma cell viability; at 92.2 µM (top of the series). In a few lines: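 Mouse neuroblastoma N2a cells (1500/well) were preincubated 5 hr at 37 °C, then exposed to compounds for 40 hr at 37 °C in complete medium. Viability was read as intracellular ATP by CellTiter-Glo luminescence; AC50 from Hill fits.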

Test [17] is described as follows: Cell Viability - NIH 3T3 (AID 541). Note: potency is the fitted concentration of half-maximal effect; nearly all actives have a fitted effect of over 25% in size. The following applies: NIH 3T3 cell viability, qHTS; activity change, negative = cytotoxicity: at 92.2 µM (top of the series). In a few lines: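 NIH 3T3 mouse embryo fibroblasts (1000 cells/well) were plated in complete medium and treated with compound for 40 hr at 37 °C. Viability was read as intracellular ATP by CellTiter-Glo luminescence; AC50 values came from Hill-equation fits of concentration-response data.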

Test [18] can be described thus: Cellular Toxicity (caspase-3) HepG2 (AID 654).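 Note: cells exposed to compound for 16 hours before reading; 0% = DMSO alone and 100% = caspase signal from 100 µM tamoxifen.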 Summed up: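 HepG2 cells (1500/well) in complete medium were treated with compounds for 16 hr at 37 °C. Caspase-3/7 activity was then read as luminescence from peptide-aminoluciferin cleavage. AC50 came from Hill fits, normalized to DMSO and 100 uM tamoxifen.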
Test [19] in a line: Cellular Toxicity (caspase-3) Jurkat (AID 655).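 Note: cells exposed to compound for 16 h at 37 °C before reading.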 Conditions: Jurkat caspase-3 activation, luminescence, DMSO = 0%, tamoxifen = 100%; at 92.2 µM (top of the series). In a few lines: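 5000 Jurkat cells/well; compound 16 hr, 37 °C; Caspase-Glo 3/7 added, 20 min RT; luminescence read. Norm: DMSO = 0%, tamoxifen 100 uM = 100%. AC50, Hill model.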
For test [20], the target named is Androgen receptor (Homo sapiens) (UniProt P10275). Description: qHTS assay for small molecule agonists of androgen receptor signaling (AID 588515; active = well fitted curve in the direction sought with a large enough effect in the signal ratio, with a control signal flat; the % refers to the signal ratio; note: % is set by controls: 0 for no effect and ±100 for the full control effect). Conditions: AR-UAS-bla HEK293, beta-lactamase ratio, agonist 16 h; stronger effect = higher value. In a few lines: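 EC50 and efficacy came from Hill fits of titrations (up to 92 uM) normalized to 30 nM R1881 as 100% and DMSO as 0%. Compound exposure was 16 h at 37 C on AR-UAS-bla HEK293 cells, with a 405/460/530 nm CCF4 fluorescence read.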
Sequence of Androgen receptor (Homo sapiens) (P10275 whole entry, looked up): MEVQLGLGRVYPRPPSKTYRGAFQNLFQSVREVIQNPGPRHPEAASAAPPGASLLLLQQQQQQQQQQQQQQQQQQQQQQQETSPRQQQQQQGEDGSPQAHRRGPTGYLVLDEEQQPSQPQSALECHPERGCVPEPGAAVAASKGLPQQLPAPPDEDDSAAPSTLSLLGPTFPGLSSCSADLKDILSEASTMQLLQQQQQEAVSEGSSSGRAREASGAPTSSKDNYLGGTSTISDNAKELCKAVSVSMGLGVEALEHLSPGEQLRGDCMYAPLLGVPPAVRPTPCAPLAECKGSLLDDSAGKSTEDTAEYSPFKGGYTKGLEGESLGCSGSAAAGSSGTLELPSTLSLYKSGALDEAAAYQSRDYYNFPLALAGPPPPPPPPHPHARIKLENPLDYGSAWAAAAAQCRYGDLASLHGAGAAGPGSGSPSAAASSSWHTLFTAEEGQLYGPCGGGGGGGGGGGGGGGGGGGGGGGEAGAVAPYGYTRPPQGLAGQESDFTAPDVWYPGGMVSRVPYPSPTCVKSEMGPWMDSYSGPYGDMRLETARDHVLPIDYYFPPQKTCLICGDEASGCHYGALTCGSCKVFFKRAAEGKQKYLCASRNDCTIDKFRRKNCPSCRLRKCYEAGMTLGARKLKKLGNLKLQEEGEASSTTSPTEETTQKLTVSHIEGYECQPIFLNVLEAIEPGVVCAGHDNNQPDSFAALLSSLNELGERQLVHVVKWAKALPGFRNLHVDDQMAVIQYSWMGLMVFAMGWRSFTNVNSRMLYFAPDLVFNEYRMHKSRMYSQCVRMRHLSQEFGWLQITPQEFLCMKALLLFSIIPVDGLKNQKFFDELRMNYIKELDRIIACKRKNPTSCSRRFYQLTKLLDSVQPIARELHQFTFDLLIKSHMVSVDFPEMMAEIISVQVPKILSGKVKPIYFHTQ

Sequence of Tumor necrosis factor (Homo sapiens) (P01375 whole entry, looked up): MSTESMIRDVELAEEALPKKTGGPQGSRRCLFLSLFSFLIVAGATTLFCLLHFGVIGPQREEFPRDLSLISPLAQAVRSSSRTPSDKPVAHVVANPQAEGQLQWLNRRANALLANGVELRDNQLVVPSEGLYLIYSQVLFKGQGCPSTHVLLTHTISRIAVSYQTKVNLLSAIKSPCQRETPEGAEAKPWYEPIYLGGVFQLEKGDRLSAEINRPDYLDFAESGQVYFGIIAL

In the case of `CC(C)N(CC[C@@](C(N)=O)(c1ccccc1)c1ccccn1)C(C)C`, the Potency result in test [1] was “inactive”. Further, the outcome in test [2] was inactive. Also, the Potency in test [3] was 4.47 µM (active) and 3.98 µM (active).

As to `CCCCCCCCCc1ccc(O)cc1`, the Potency in [4] is more than 92 µM; in [5], more than 92 µM; in test [6], 31.6 µM (active); in test [12], 10.6 µM (active). The Potency result in test [7], in test [8], in [9], in [10], in test [11] and in test [14] was “inactive” each time. Also, the molecule was called inactive in test [13].

As to `O=C1C(Cl)=C(Cl)C(=O)C(Cl)=C1Cl`, the Potency is 50.5 µM (active) in test [15]; 31.6 µM (active) in test [17]; 25.1 µM (active) in test [9]; 39.8 µM (active) in test [10]; 39.8 µM (active) in [11]. In [16], the activity change, negative = cytotoxicity was -88.2% (active). In addition, the result in test [18] was inactive. Further, the caspase-3 activation in test [19] is -9.68%.

For the molecule `O=C(O)COc1cc(Cl)c(Cl)cc1Cl`, the activation in test [20] was -1.88%.

With `CCC(=O)Nc1ccc(Cl)c(Cl)c1`, the activation in test [20] was 16.4%.
